Data on 4 compounds can be found in PubChem BioAssay (EPA / NIEHS).

The nature of assay [1]: ATG_GLI_CIS: Attagene CIS-FACTORIAL HepG2 Assay for human Zinc Finger Protein GLI1 (AID 2282945). The settings on record: HepG2, Attagene cis-factorial reporter mRNA, GLI element; actives raise or lower the signal. Summed up:
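Transiently transfected HepG2 cells report endogenous transcription factor activity via cis-element-driven reporter units. After 24 h compound exposure, reporter mRNA was measured by RT-PCR with capillary electrophoresis; bidirectional fitting against DMSO baseline.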

Assay [2] addresses Bile acid receptor (Homo sapiens) (UniProt Q96RI1). Put plainly: ATG_IR1_CIS: Attagene CIS-FACTORIAL HepG2 Assay for human Nuclear Receptor Subfamily 1 Group H Member 4 (NR1H4), IR1 submotif (AID 2282946). The settings on record: IR1 reporter transcription, actives raise or lower the signal. Summed up: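 Fluorescence of capillary-separated, HpaI-digested RT-PCR reporter products gave IR1-element mRNA induction in HepG2 cells 24 h after dosing. Endogenous transcription factors drove the cis-regulated reporters; activity was fitted bidirectionally against DMSO.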

Assay [3] can be described thus: ATG_GRE_CIS: Attagene CIS-FACTORIAL HepG2 Assay for human Glucocorticoid Response Elements (GRE) (AID 2282947). The note with it: HepG2 GRE cis-reporter, Attagene multiplex mRNA; actives raise or lower the signal. Summed up:
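Read-out: fluorescent reporter-transcript fragments separated by capillary electrophoresis after RT-PCR. Transiently transfected HepG2 cells carrying cis-element-driven reporter units were dosed for 24 h; gain or loss of signal fitted against DMSO control.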

Assay [4] can be described thus: ATG_ISRE_CIS: Attagene CIS-FACTORIAL HepG2 Assay for human Interferon Regulatory Factor 1 (IRF1) binding to an Interferon-Stimulated Response Element (ISRE) (AID 2282948). The note with it: HepG2 ISRE cis-reporter (Attagene), mRNA transcription readout; actives raise or lower the signal. Summed up: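 Multiplexed mRNA reporter readout in human liver HepG2 cells: cis-element-driven reporters transfected, compound added for 24 h, transcripts amplified, fluorescently labelled and sized by capillary electrophoresis; curve fitting bidirectional against DMSO.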

A short description of assay [5]: ATG_M_32_CIS: Attagene CIS-FACTORIAL HepG2 Assay for M32 Transcription Factor (Internal Marker) (AID 2282949).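 Note: background control marker of the multiplexed CIS panel rather than a real target.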 The settings on record: HepG2 Attagene cis-factorial M32 reporter, mRNA; actives raise or lower the signal. Summed up: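 Using DMSO as baseline, bidirectional curve fits were applied to reporter mRNA signals. These came from transiently transfected HepG2 cells exposed for 24 h, with RNA analysed by RT-PCR, FAM primer extension, HpaI digestion and CE.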

Assay [6] in a line: ATG_M_06_CIS: Attagene CIS-FACTORIAL HepG2 Assay for M06 Transcription Factor (Internal Marker) (AID 2282950). The note with it: HepG2 Attagene CIS-FACTORIAL M06 internal marker reporter; actives raise or lower the signal. The method, boiled down:
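Terse: HepG2, transient MRTU transfection (FuGene 6), 24 h dosing; total RNA, oligo(dT) RT, PCR, FAM label, HpaI cut, capillary electrophoresis; bidirectional fit vs DMSO baseline; background-control endpoint.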

Assay [7] deals with Hypoxia-inducible factor 1-alpha (Homo sapiens) (UniProt Q16665). Put plainly: ATG_HIF1a_CIS: Attagene CIS-FACTORIAL HepG2 Assay for human Hypoxia Inducible Factor 1 (HIF1A) (AID 2282951). The settings on record: HepG2 Attagene cis-factorial HIF1a reporter transcription; actives raise or lower the signal. The method, boiled down: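 After 24 h chemical exposure of reporter-transfected HepG2 cells, reporter cDNA was PCR-amplified, labelled by 6-FAM primer extension (2 min 95 C, 20 s 68 C, 10 min 72 C), HpaI-cut (2 h, 37 C) and analysed by CE.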

Assay [8] addresses Hepatocyte nuclear factor 6 (Homo sapiens) (UniProt Q9UBC0). Put plainly: ATG_HNF6_CIS: Attagene CIS-FACTORIAL HepG2 Assay for human Hepatocyte Nuclear Factor 6 (HNF6) (AID 2282952). The note with it: HepG2 Attagene cis-factorial HNF6 reporter transcription; actives raise or lower the signal. Summed up:
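Endogenous transcription factor activity in human HepG2 liver cells was captured through cis-regulated reporter constructs. After 24 h treatment, reporter mRNA was measured by RT-PCR with capillary electrophoresis, and activity was fitted in both directions relative to DMSO.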

The target of assay [9] is Heat shock factor protein 1 (Homo sapiens) (UniProt Q00613). Put plainly: ATG_HSE_CIS: Attagene CIS-FACTORIAL HepG2 Assay for human Heat Shock Transcription Factor 1 (HSE) (AID 2282953). The settings on record: HepG2 HSE cis-reporter, Attagene RNA transcription; actives raise or lower the signal. The method, boiled down:
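Read-out: fluorescence of reporter-specific RT-PCR fragments separated by capillary electrophoresis. HepG2 carrying transfected cis-element reporter units; 24 h dosing; activity fitted in both directions relative to DMSO baseline.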

Assay [10] is described as follows: ATG_MRE_CIS: Attagene CIS-FACTORIAL HepG2 Assay for human Metal Responsive Element (MRE) (AID 2282954). The note with it: HepG2 MRE cis-reporter transcription, Attagene multiplex; actives raise or lower the signal. The method, boiled down: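 RT-PCR/capillary electrophoresis readout of reporter mRNA, 24 h post-dosing, in HepG2 cells transfected with multiplexed cis-regulated reporter constructs. Gain or loss of signal fitted bidirectionally against DMSO baseline.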

Assay [11] can be described thus: ATG_PBREM_CIS: Attagene CIS-FACTORIAL HepG2 Assay for human Phenobarbital-responsive Enhancer Module (PBREM) (AID 2282955). The note with it: HepG2 PBREM cis-reporter, Attagene multiplexed transcription; actives raise or lower the signal. Summed up:
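Measures endogenous factor action on a phenobarbital-responsive enhancer module. HepG2 transiently carrying cis reporters, 24 h treatment, mRNA read-out by RT-PCR plus capillary electrophoresis.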

For assay [12], the target named is Paired box protein Pax-6 (Homo sapiens) (UniProt P26367). Put plainly: ATG_Pax6_CIS: Attagene CIS-FACTORIAL HepG2 Assay for human Paired Box 6 (PAX6) (AID 2282956). The note with it: HepG2 CIS-FACTORIAL PAX6 reporter transcription, RNA readout; actives raise or lower the signal. The method, boiled down: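 Fluorescent RT-PCR products separated by capillary electrophoresis report PAX6-linked promoter mRNA in HepG2 cells 24 h post-dose. Curves fitted bidirectionally, DMSO as negative control.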

Assay [13] can be described thus: ATG_PPRE_CIS: Attagene CIS-FACTORIAL HepG2 Assay for human Peroxisome Proliferator-activated Response Element (PPRE) (AID 2282958). The note with it: HepG2 PPRE cis-element reporter, Attagene transcription factor profiling; actives raise or lower the signal. The method, boiled down: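 PPRE activity in HepG2: transient cis-reporter transfection, 24 h compound incubation, reporter mRNA by RT-PCR and CE fluorescence; gain/loss fitted against DMSO.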

Assay [14] in a line: ATG_RORE_CIS: Attagene CIS-FACTORIAL HepG2 Assay for human RAR-related Orphan Receptor Element (RORE) (AID 2282959). The settings on record: HepG2 Attagene cis-factorial RORE reporter, mRNA; actives raise or lower the signal. The method, boiled down:
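A 24-hour exposure of transfected HepG2 hepatoma cells precedes RNA isolation and reporter RT-PCR. Labeled products are digested with HpaI and resolved by capillary electrophoresis, with gain or loss of signal scored relative to DMSO.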

Assay [15] is described as follows: ATG_Sox_CIS: Attagene CIS-FACTORIAL HepG2 Assay for human SRY-box transcription factor (SOX) (AID 2282960). The settings on record: HepG2 Attagene cis-factorial SOX reporter, mRNA; actives raise or lower the signal. Summed up:
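HepG2, cis reporter units, 24 h exposure. Reporter mRNA: RT-PCR → FAM labelling → HpaI → CE fluorescence. Bidirectional fit vs DMSO.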

Assay [16] concerns the target Transcription factor Sp1 (Homo sapiens) (UniProt P08047). The assay is described as follows: ATG_Sp1_CIS: Attagene CIS-FACTORIAL HepG2 Assay for human Specificity Protein 1 (Sp1) (AID 2282961). The note with it: HepG2 Sp1 cis-reporter transcription, actives raise or lower the signal. The method, boiled down: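 Liver-derived HepG2 cells, cis-element reporter library, 24 h treatment; RNA isolated, cDNA amplified with reporter-specific primers, FAM-labeled fragments sized on capillary analyzer. DMSO baseline, bidirectional curve fit.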

Assay [17] is described as follows: ATG_SREBP_CIS: Attagene CIS-FACTORIAL HepG2 Assay for human Sterol Regulatory Element Binding (SREBP) (AID 2282962). The note with it: HepG2 Attagene cis-factorial SREBP reporter, mRNA; actives raise or lower the signal. Summed up: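 Endogenous factor activity is measured in HepG2 through multiplexed reporter units under cis-element control. Following a 24 h incubation, reporter transcripts are reverse-transcribed, PCR-amplified and sized by capillary electrophoresis; activity is fitted in both directions relative to DMSO.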

The target of assay [18] is Signal transducer and activator of transcription 3 (Homo sapiens) (UniProt P40763). Put plainly: ATG_STAT3_CIS: Attagene CIS-FACTORIAL HepG2 Assay for human Signal Transducer and Activator of Transcription 3 (STAT3) (AID 2282963). The note with it: HepG2, Attagene cis-factorial STAT3 reporter transcription; actives raise or lower the signal. The method, boiled down:
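Readout: fluorescent reporter mRNA fragments resolved by capillary electrophoresis. Setup: HepG2 transfected with MRTUs reporting endogenous transcription-factor activity, dosed 24 h. Gain or loss of signal fitted bidirectionally against DMSO control.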

A short description of assay [19]: ATG_TA_CIS: Attagene CIS-FACTORIAL HepG2 Assay for human TA Basal Promoter (AID 2282964). The settings on record: HepG2 Attagene CIS-factorial TA basal promoter reporter; actives raise or lower the signal. Summed up: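 Transfected HepG2, 24 h compound exposure; RNA → RT-PCR → FAM primer extension → HpaI cut → CE fluorescence. Gain/loss-of-signal fitted against DMSO negative control. Background-control readout.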

A short description of assay [20]: ATG_PXRE_CIS: Attagene CIS-FACTORIAL HepG2 Assay for human Pregnane X Receptor Element (PXRE) (AID 2282957). The settings on record: HepG2 Attagene CIS-FACTORIAL PXRE reporter, mRNA; actives raise or lower the signal. Summed up: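 Endogenous transcription factor activity in HepG2 was gauged through induction of reporter mRNA driven by a cis-regulating promoter element, sampled 24 h post-treatment. Activity was fitted in both directions against DMSO negative control.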

Active and inactive are the calls of the source. Rule for the calls: active = hit-call score of the fitted dose curve at least 0.9, where 1 is the maximum; inactive = score below 0.9.

Chain of Transcription factor Sp1 (Homo sapiens) (P08047 whole entry, looked up, the tested form may be a part): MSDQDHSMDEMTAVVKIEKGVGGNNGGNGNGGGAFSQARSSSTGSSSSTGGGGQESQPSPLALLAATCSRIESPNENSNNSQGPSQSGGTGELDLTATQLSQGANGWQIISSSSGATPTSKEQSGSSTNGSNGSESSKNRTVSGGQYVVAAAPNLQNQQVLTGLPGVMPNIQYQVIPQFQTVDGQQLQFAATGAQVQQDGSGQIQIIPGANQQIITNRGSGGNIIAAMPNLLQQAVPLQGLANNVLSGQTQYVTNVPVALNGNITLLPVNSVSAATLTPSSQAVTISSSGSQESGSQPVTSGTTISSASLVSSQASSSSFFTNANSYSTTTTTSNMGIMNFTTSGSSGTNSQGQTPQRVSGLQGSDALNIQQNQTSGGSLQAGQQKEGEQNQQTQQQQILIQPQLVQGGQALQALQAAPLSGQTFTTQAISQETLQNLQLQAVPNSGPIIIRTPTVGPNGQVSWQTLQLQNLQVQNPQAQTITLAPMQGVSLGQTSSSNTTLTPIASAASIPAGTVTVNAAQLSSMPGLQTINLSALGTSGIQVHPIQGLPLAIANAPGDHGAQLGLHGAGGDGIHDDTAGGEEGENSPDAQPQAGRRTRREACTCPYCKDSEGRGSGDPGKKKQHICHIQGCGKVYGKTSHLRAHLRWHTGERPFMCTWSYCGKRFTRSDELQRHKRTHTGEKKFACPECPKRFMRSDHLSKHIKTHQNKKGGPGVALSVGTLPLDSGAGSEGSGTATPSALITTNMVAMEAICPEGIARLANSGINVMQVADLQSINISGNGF
Chain of Paired box protein Pax-6 (Homo sapiens) (P26367 whole entry, looked up): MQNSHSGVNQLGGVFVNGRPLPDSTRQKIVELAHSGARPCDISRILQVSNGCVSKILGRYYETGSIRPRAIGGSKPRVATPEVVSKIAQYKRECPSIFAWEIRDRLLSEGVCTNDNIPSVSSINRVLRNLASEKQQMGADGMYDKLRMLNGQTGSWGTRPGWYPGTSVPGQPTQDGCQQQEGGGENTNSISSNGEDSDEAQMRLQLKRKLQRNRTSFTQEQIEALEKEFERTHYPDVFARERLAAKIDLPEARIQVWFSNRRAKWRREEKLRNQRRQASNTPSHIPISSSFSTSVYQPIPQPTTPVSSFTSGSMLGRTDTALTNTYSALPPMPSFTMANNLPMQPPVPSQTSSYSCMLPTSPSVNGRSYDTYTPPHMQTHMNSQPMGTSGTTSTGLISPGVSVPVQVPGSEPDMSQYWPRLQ
Chain of Hypoxia-inducible factor 1-alpha (Homo sapiens) (Q16665 whole entry, looked up): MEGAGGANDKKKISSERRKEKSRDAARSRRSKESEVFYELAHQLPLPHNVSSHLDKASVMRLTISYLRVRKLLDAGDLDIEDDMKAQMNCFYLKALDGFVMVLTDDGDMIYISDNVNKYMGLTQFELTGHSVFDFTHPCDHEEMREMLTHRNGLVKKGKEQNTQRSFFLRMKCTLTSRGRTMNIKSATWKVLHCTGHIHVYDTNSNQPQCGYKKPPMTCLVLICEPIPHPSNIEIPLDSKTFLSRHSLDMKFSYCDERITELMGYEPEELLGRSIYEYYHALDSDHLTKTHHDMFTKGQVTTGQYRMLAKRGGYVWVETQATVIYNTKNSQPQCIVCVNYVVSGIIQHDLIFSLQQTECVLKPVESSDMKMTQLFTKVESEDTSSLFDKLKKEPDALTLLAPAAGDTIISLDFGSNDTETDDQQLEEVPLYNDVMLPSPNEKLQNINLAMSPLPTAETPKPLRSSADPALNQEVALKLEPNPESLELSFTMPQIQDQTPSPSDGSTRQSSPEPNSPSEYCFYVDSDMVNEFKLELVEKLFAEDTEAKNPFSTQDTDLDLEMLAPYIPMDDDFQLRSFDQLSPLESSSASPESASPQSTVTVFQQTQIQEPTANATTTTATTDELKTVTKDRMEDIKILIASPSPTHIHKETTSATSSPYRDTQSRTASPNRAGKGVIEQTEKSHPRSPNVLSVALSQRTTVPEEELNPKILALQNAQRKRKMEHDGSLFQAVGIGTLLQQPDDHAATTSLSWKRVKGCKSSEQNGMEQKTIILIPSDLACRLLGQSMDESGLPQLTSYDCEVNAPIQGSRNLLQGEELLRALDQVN
Chain of Heat shock factor protein 1 (Homo sapiens) (Q00613 whole entry, looked up, the tested form may be a part): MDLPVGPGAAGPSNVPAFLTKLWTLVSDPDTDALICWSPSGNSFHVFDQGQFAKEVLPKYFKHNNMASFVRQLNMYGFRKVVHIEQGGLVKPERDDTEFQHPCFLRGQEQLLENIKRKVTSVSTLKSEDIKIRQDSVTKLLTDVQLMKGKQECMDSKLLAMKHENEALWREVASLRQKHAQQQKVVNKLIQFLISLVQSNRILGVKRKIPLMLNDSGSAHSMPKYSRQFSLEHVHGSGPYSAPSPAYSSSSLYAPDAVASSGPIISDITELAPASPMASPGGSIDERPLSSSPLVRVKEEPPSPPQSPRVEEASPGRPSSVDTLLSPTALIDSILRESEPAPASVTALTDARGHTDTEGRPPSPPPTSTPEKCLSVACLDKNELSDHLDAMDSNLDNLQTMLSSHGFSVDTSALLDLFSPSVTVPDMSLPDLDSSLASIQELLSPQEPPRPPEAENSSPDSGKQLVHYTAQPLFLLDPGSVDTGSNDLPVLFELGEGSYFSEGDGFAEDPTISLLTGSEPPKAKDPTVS
Chain of Bile acid receptor (Homo sapiens) (Q96RI1 whole entry, looked up): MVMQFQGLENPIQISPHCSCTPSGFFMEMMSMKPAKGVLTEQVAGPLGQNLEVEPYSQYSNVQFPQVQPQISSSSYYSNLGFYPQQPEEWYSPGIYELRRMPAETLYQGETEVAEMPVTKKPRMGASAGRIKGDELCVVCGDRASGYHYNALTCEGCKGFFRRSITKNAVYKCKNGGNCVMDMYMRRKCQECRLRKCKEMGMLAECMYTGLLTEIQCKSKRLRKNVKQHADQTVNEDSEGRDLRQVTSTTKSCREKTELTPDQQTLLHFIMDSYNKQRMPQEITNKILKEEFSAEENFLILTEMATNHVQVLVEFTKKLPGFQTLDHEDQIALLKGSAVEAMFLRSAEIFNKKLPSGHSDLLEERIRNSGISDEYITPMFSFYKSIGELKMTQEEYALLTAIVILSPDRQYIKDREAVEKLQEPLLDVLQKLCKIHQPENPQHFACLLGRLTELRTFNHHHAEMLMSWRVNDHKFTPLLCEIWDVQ
Chain of Signal transducer and activator of transcription 3 (Homo sapiens) (P40763 whole entry, looked up, the tested form may be a part): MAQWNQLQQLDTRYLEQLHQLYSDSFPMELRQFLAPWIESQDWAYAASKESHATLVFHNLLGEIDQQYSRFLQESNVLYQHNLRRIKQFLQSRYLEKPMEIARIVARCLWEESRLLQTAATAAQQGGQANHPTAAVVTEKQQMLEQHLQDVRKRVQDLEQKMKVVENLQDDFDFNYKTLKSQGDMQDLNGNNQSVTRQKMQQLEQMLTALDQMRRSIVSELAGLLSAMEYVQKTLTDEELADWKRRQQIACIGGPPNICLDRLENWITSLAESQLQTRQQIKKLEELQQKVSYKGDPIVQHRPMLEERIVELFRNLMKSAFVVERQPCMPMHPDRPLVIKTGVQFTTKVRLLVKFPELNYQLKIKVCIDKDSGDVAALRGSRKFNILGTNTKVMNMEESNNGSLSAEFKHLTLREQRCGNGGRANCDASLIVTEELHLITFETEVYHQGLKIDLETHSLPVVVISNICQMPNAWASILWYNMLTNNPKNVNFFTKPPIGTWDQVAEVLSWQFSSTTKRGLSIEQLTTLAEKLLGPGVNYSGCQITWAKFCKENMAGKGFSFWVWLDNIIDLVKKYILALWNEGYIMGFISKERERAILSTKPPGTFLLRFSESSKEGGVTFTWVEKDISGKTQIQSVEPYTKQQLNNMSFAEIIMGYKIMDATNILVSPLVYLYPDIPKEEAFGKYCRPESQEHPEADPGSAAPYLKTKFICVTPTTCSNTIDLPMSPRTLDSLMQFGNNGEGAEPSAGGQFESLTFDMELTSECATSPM
Chain of Hepatocyte nuclear factor 6 (Homo sapiens) (Q9UBC0 whole entry, looked up): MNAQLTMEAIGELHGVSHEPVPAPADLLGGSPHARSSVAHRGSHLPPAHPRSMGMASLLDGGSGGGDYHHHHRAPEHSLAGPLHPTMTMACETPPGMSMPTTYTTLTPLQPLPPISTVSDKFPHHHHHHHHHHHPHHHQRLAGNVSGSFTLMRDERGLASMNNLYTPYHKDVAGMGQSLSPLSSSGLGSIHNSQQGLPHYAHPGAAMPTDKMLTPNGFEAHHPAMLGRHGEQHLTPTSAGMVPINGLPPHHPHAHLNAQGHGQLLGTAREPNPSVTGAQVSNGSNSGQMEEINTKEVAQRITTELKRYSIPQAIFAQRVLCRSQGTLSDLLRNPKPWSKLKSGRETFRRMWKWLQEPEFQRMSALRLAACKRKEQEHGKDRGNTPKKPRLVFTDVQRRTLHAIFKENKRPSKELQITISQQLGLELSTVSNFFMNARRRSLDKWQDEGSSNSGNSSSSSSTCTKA

As for `COC(OC(C)=O)c1ccccc1` (stereo unspecified), the outcome in assay [1], in [2], in [3], in assay [4], in assay [5] and in assay [6] was inactive. The call in assay [7], in assay [8], in [9], in assay [10], in assay [11] and in assay [12] was inactive. Also, the result in [13], in [14], in assay [15], in assay [16], in assay [17] and in [18] was inactive. Besides, the result in [19] was inactive.
Take `CCCCCCC(C)OC(=O)CCCCC(=O)OC(C)CCCCCC` (stereo unspecified): the outcome in assay [1], in [2], in assay [3], in assay [4], in assay [5] and in assay [6] was inactive. The call in assay [7], in [8], in assay [9], in assay [10], in assay [11] and in assay [12] was inactive. In addition, the outcome in assay [13], in assay [14], in assay [15], in assay [16], in assay [17] and in assay [18] was inactive. In assay [19], the compound was called inactive.
On to `Nc1ccc([N+](=O)[O-])cc1O`, for which the result in assay [1], in assay [3], in assay [4], in assay [5], in assay [6] and in [8] was inactive. Further, the compound was classed as inactive in [9], in assay [10], in assay [11], in assay [12], in assay [20] and in assay [13]. Besides, the compound was classed as inactive in assay [14], in assay [15], in assay [16], in assay [17], in assay [18] and in assay [19]. In addition, the AC50 in [7] was 31 µM (active).
As for `C#C[C@]1(O)CC[C@H]2[C@@H]3CCc4cc(OC)ccc4[C@H]3CC[C@@]21C`, the compound was called inactive in assay [1], in assay [2], in [3], in assay [4], in assay [5] and in assay [6]. The call in assay [7], in assay [8], in [9], in assay [11], in assay [12] and in [13] was inactive. Moreover, the result in [14], in assay [15], in assay [16], in assay [17], in assay [18] and in assay [19] was inactive. Further, the AC50 in assay [10] is 7.54 µM (active).

A word on the AC50: it is the concentration giving half of the maximal activity seen.
